Data as given in PubChem BioAssay (NCI).
Where “and” joins values, the source holds several entries; their conditions need not be identical. Equal values may be shown once. The panel holds about 83,000 compounds, 20% with a hit somewhere; the sample as a whole holds those more often.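 Note: values are percent growth. 100 is the growth of untreated cells, values between 100 and 0 indicate rising inhibition; between -100 and 0 indicates cell death.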 Calls of active or inactive are those of the source.

Tested on: IGROV1 ovarian
Test: NCI-60 one-dose screen, 48 h (100 = growth as untreated, 0 = no growth, -100 = all killed)
Conditions: 10 µM
Protocol: Growth inhibition of the IGROV1 human tumor cell line is measured as a screen for anti-cancer activity. Cells are grown in 96 well plates and exposed to the test compound for 48 hours. Compounds are tested at a single concentration, which is 10^-5 M for most compounds. The reported endpoint is percent growth (GI% or GIPRCNT), where numbers from 0 - 100% represent growth inhibition, and numbers from -100% - 0 represent cell death. For example, a value of 40 represents 60% growth inhibition. A value of 0 means no net growth occurred over the course of the experiment. A value of -40 indicates 40% of cells at the beginning of the experiment died by the end of the experiment. A value of -100 means all cells are dead at the end of the experiment.
NCI-60 Human Tumor Cell Lines Screen was performed using the standard one-dose NCI protocol, which is described in more detail at https://dtp.cancer.gov/discovery_development/nci-60/default.htm.
Compounds with GIPRCNT values below 10 were considered active. Activity score was based on GIPRCNT using the following formula: […]
Score is 0 for GIPRCNT values of 100 or above, 50 for GIPRCNT values of 0, and 100 for GIPRCNT values of -100.

Row | Compound | growth
1 | CC(=O)/C=C/c1ccc(N(CCO)Cc2ccc(C(C)(C)C)cc2)cc1 | 96.6% (inactive)
2 | CC(=O)/C=C/c1ccc(OCc2ccc(Cl)cc2)cc1 | 106% (inactive)

Same assay, conditions: 10 µM unless noted

Row | Compound | growth
3 | COc1cccc(NC(=O)c2sc3nc(C)c(C(O)c4ccccc4)cc3c2N)c1 (stereo not given) | 25.7% (inactive)
4 | Cc1ccc2c(c1)C(C)Cc1c(ncnc1-n1cnc3cc(C)ccc31)N2C (stereo not given) | 21.9% (inactive)
5 | COc1ccc(/C=N/C2=C(C#N)C(c3ccccc3)c3c(ccc4ccccc34)O2)cc1 (stereo not given) | 23.5% (inactive)
6 | O=S(=O)(O)c1ccc(N=Nc2ccc(N=Nc3cccc4ccccc34)c(S(=O)(=O)O)c2)cc1 | 96.3% (inactive)
7 | Cc1nc2sc(C(=O)Nc3cccc4ccccc34)c(N)c2cc1C(=O)/C=C/c1ccccc1 | 4.15% (active)
8 | CCOC(=O)c1c(-c2ccc(OC)cc2)c(C#N)c2c(C#N)c(N)nn2c1N | 24.6% (inactive)
9 | CCC(=O)Oc1cc(Cl)c(Cl)cc1Cl | 108% (inactive)
10 | COc1ccc(C2=C(CN)C(O)NC(=NCC(=O)c3ccc4ccccc4c3)N2)cc1 (stereo not given) | 102% (inactive)
11 | CCCCCCCCCCCCCCCCCCn1cc(COc2ccc(C=O)cc2)nn1 | 103% (inactive)
12 | Nc1n[nH]c2cccc(C#Cc3cccc(C(=O)Nc4ccc(CN5CCOCC5)c(C(F)(F)F)c4)c3)c12 | 18.6% (inactive)
13 | CCN(c1cc(-c2ccc(CN3CCC(/C=C/S(=O)(=O)c4ccccc4)CC3)cc2)cc(C(=O)NCc2c(C)cc(C)[nH]c2=O)c1C)C1CCOCC1 | 53.7% (inactive)
14 | CN(C)C(=O)c1cc2cnc(Nc3ccc(-c4csc5c(=S)cc(N6CCOCC6)oc45)cc3)nc2n1C1CCCC1 | 8.93% (active)
15 | Nc1nc2c(s1)CCc1cn(S(=O)(=O)c3ccccc3)cc1-2 | 100% (inactive)
16 | Cn1cc(-c2nc3c(F)cc4[nH]ncc4c3c3c2CCCC3)c(C(F)F)n1 | 51.8% (inactive)
17 | Cc1ccc(Cc2cnc(NC(=O)c3cc(C)oc3C)s2)cc1 | 62% (inactive)
18 | Cc1nn(-c2nc(-c3cc4ccccc4oc3=O)cs2)c(C)c1N=Nc1ccccc1 | 105% (inactive)
19 | CCOC(=O)C1=C(C)NC(=O)NC1c1c(Cl)n(-c2ccccc2)c2ccccc12 (stereo not given) | 66.1% (inactive)
20 | CN(C)c1ccc2nc3ccc(=O)cc-3sc2c1 | 50.2% (inactive) and 57.1% (inactive)

Row | Compound | growth
21 | [Cu+].[NH-][C@H]1C[N-]C(=O)[C@H]([C@H]2CCN=C(N)N2)[N-]C(=O)/C(=C\NC(N)=O)[N-]C(=O)[C@H](CNC(=O)C[C@@H](N)CCCN)[N-]C(=O)[C@H](CO)[N-]C1=O | 109% (inactive)
22 | COc1ccc(CN2CCc3c(Cl)nc(N)nc3C2=O)c(OC)c1 | -37.3% [100 µM] (active)
23 | COc1ccc(-c2c[nH]c(C(=O)O)c2-c2cc(OC)c(OC)c(OC)c2)cc1 | 54.8% (inactive)
24 | C=C1CC[C@@H]2[C@](C)(COC(C)=O)[C@H](OC(C)=O)CC[C@@]2(C)[C@@H]1CC(Nc1ccc(S(=O)(=O)Nc2nccs2)cc1)C1=CCOC1=O (stereo not given in full) | 12.6% (inactive)
25 | CC(C)(C)c1cc(NC(=O)Nc2ccc(-c3cn4c(n3)sc3cc(OCCN5CCOCC5)ccc34)cc2)no1 | 48.3% (inactive) and 37.5% (inactive)
26 | COc1cc(/C=N/NC(=O)CCN2c3ccccc3Sc3ccccc32)cc(OC)c1OC | 91.2% (inactive)
27 | C=C(CNCCc1ccc(O)cc1)[C@@H]1CC[C@]2(CO)CC[C@]3(C)[C@H](CC[C@@H]4[C@@]5(C)CCC(NCCc6ccc(O)cc6)C(C)(C)[C@@H]5CC[C@]43C)[C@@H]12 (stereo not given in full) | -78.4% (active)
28 | COc1ccc2c(c1)oc1c(C)c3c(c(C)c12)C(=O)N(Nc1ccccc1)C3=O | 102% (inactive)
29 | O=C(O)c1ccccc1Cc1ccc(F)c2ccccc12 | 113% (inactive) and 119% (inactive)
30 | COc1ccc(-c2cc(-c3cc(OC)c(OC)c(OC)c3)c(C#N)c(=O)n2CCCCC(=O)O)cc1 | 104% (inactive)
31 | CC(=O)OC[C@]12CCC(C)(C)C=C1[C@H]1CC[C@@H]3[C@@]4(C)CCCNC(C)(C)[C@@H]4CC[C@@]3(C)[C@]1(C)CC2 | 43.6% (inactive)
32 | N#CC1C(=O)c2ccccc2C1c1ccccc1 (stereo not given) | 100% (inactive) and 110% (inactive)
33 | Nc1nc(N)c2c(n1)NC(c1ccc(Cl)cc1)CC(c1cccc(Nc3ccncc3)c1)=N2 (stereo not given) | 41.6% (inactive)
34 | CCOc1nc(-c2ccccc2)cc2c(O)c(C(=O)N/N=C/c3ccc(N(C)C)cc3)[nH]c(=O)c12 | 15.7% (inactive)
35 | COc1cc(F)c(/C=C/c2cc(/C=C/c3cc(OC)c(OC)cc3F)n(-c3cc(F)cc(F)c3)n2)cc1OC | 88.6% (inactive)
36 | COc1ccc(Nc2nn3c(SCC(=O)c4ccc(C)cc4)nnc3s2)cc1 | 91.4% (inactive)
37 | CCCN1C(=O)/C(=c2\sc3n(c2=O)NC2C(N=3)N(CC)C(=O)N2CC)c2ccccc21 (stereo not given) | 38.9% (inactive)
38 | CCN(C(=O)N1CCN(c2cc3c(cc2F)c(=O)c(C(=O)O)cn3C2CC2)CC1)c1nc(-c2ccccc2)cs1 | 12.5% (inactive)

Same assay, conditions: 100 µM

Row | Compound | growth
39 | CC(=O)/C=C/c1ccc(N(CCO)Cc2ccc(C(C)(C)C)cc2)cc1 | -65.9% (active)
40 | CC(=O)/C=C/c1ccc(OCc2ccc(Cl)cc2)cc1 | 61.4% (inactive)
